Measured values taken from article PMC7819943, “Rice protein-binding microarrays: a tool to detect cis-acting elements near promoter regions in rice”.
In all, about 68,000 sequences were measured (“fluorescence intensity (a.u.)”: median about 9,100, highest 2% from about 16,000 on). The sample as a whole holds a higher share of the highest values than the screen did.

molecular target: OsWRKY34 (Oryza sativa, UniProt Q0JBA9 1-250); assay: protein-binding microarray (RPBM); PBS, 2% BSA, 51.3 ng/ul salmon testes DNA, 50 uM zinc acetate, 200 nM TF, 25 C, 1 h; high values mean tight binding; conditions: protein: recombinant; tags: N-terminal polyhistidine and DsRed monomer fusion (pET32a); label: CyDye5-dUTP incorporated in the synthesized complementary strand; 3' TTTTT single-stranded linker to array surface; dsDNA, one strand shown
Sequence (Q0JBA9 entry or part of it): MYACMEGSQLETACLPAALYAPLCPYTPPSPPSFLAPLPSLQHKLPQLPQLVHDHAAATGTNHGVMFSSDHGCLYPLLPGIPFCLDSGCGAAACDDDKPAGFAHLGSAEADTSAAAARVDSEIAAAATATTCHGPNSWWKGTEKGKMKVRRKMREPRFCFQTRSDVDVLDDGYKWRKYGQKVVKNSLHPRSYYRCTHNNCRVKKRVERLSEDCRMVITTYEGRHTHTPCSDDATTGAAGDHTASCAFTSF
Outline: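 Polyhistidine-tagged DsRed fusions of transcription factors, joined at the N-terminus, were expressed in E. coli BL21-CodonPlus and isolated on Ni–NTA. They were incubated at 200 nM for 1 h at 25 °C on a custom Agilent array, double-stranded and BSA-blocked, in PBS with 2% BSA, salmon testes DNA and 50 µM zinc acetate. The binding signal is per-feature fluorescence intensity (arbitrary units) read on an Axon 4000B scanner after washing.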

Row | Sequence | binding signal
1 | TTTAGATTTATTTTTTGTGACATAGGGAGTACTTTTTTTTCGGAGTCACCTAGTGCAG | 9200 fluorescence intensity (a.u.)
2 | TGTACATGTGTTTGATTTTGCTTGTGGTTGCCGTGGATTTCGGAGTCACCTAGTGCAG | 11500 fluorescence intensity (a.u.)
3 | AACCACCTGAATTTCGTCGAATTTTACCAATTCTGCTGAACGGAGTCACCTAGTGCAG | 9120 fluorescence intensity (a.u.)
4 | TTATGCCAGCCATTTCACTTTTTCCCACGTTTTGTCATTTCGGAGTCACCTAGTGCAG | 18900 fluorescence intensity (a.u.)
5 | TGCTGTGGTGTGGTGTGGTGTGAATTTTGTTGATTGGTCGCGGAGTCACCTAGTGCAG | 8750 fluorescence intensity (a.u.)
6 | GAGTGTATTTCATCTCAAGTTAGCATGCGAGTTTTTTTTACGGAGTCACCTAGTGCAG | 8210 fluorescence intensity (a.u.)
7 | GTACTCCCTCCGTTTCGAAATATTTAACACCGTTGACTTTCGGAGTCACCTAGTGCAG | 17400 fluorescence intensity (a.u.)
8 | GTTGGGGTGGTTGGTTTGGGGATCCCCTGTTGTACCCTGCCGGAGTCACCTAGTGCAG | 10700 fluorescence intensity (a.u.)
9 | CCCACGCAGATCTCCGCTTTTTCCCGGCGGCAACCACGCCCGGAGTCACCTAGTGCAG | 10200 fluorescence intensity (a.u.)
10 | TCTCTTTTCACCCACCGCACCCATCCAACTTCTCTTCTCTCGGAGTCACCTAGTGCAG | 17900 fluorescence intensity (a.u.)
11 | TGTTTATCTATTTTGTGTTGGTATTATTATTTCTTGTATACGGAGTCACCTAGTGCAG | 8850 fluorescence intensity (a.u.)
12 | GCTCCTCCTCCTCTTCCCGCCTCACCGCCGCACCACCTCTCGGAGTCACCTAGTGCAG | 8550 fluorescence intensity (a.u.)
13 | ACCCCACCTGTCAGACAACCCCACCGCCGCTTCGCTTCACCGGAGTCACCTAGTGCAG | 17300 fluorescence intensity (a.u.)
14 | AATTTCGTTTTTAATACGCCCAGTGAAATTTGCTGTCTAGCGGAGTCACCTAGTGCAG | 17500 fluorescence intensity (a.u.)
15 | CATTATCGTCGTCGTCGTCGTCGTAGTCATGTCGTGGGGCCGGAGTCACCTAGTGCAG | 8180 fluorescence intensity (a.u.)
16 | AACCCTAGCTCTTCACAGCTTCCATGGCTCTTCTCTCTCTCGGAGTCACCTAGTGCAG | 12500 fluorescence intensity (a.u.)
17 | ATTCCTCCGCCACAACACCACGCTGACCACAGTCCACCGTCGGAGTCACCTAGTGCAG | 8360 fluorescence intensity (a.u.)
18 | CCACAGCGCCTCCACTGCCTGCAGGGACGCCACCGCTACCCGGAGTCACCTAGTGCAG | 8450 fluorescence intensity (a.u.)
19 | CGAACCAAGACAAGAAAATAGAACCATCCTATCTATCAGGCGGAGTCACCTAGTGCAG | 11500 fluorescence intensity (a.u.)
20 | ACCCGCTTCTCGTCTCCTCGTCTCCTCGTTCGTCTCTCGCCGGAGTCACCTAGTGCAG | 18000 fluorescence intensity (a.u.)
21 | CTTCACTCTTGATTCAAAAGGTTTTATTTTTTTTTCTGGTCGGAGTCACCTAGTGCAG | 8530 fluorescence intensity (a.u.)
22 | TCTGGTTCCATTTTCCACGCACAGGAGAGTGATTACTTTTCGGAGTCACCTAGTGCAG | 11200 fluorescence intensity (a.u.)
23 | TCCCTCCGTTTTTTAATAGATGATGCCGTTGACTTTTTCTCGGAGTCACCTAGTGCAG | 19300 fluorescence intensity (a.u.)

Row | Sequence | binding signal
24 | TTATGCGTGACTTGTCTTTTTAATTTTTTAATAATTTTTTCGGAGTCACCTAGTGCAG | 9370 fluorescence intensity (a.u.)
25 | GCCTATTCTTTTCGCCACCGCTATCGCCACACATCACGGACGGAGTCACCTAGTGCAG | 17500 fluorescence intensity (a.u.)
26 | TAATGTCCCTATTTTGTTATAGTGTTCCTCCAATAATCTGCGGAGTCACCTAGTGCAG | 8290 fluorescence intensity (a.u.)
27 | CGTGGGCCCCACCCGTGCCAGCTCACCTCATCCCCACCACCGGAGTCACCTAGTGCAG | 8940 fluorescence intensity (a.u.)
28 | TATTAAATCATTTAATTTTAGCTATTGTTTTTTATTTATTCGGAGTCACCTAGTGCAG | 9250 fluorescence intensity (a.u.)
29 | AGGGATGGTTGGACTTATTTCTTTCGCGTTTTCCTTGGGTCGGAGTCACCTAGTGCAG | 10900 fluorescence intensity (a.u.)
30 | TGGTTTGCATCTCTTCTTGCTCTTTGGAGGATTTACTACTCGGAGTCACCTAGTGCAG | 9510 fluorescence intensity (a.u.)
31 | AGTGGGTGGTGGTGGTGGTGGTGGTGCGAGGCCGTCGCTGCGGAGTCACCTAGTGCAG | 20500 fluorescence intensity (a.u.)
32 | CGTTGTTTATCTTTTCTAATGCCATGTGTATATATGATTCCGGAGTCACCTAGTGCAG | 10500 fluorescence intensity (a.u.)
33 | GGGAATATTAGTGGGATGGGGATGAGGAATTGAGGAAGAACGGAGTCACCTAGTGCAG | 13400 fluorescence intensity (a.u.)
34 | TATGTCACGTATAAAATTCTAATGCTAGCTAACTACCATACGGAGTCACCTAGTGCAG | 8340 fluorescence intensity (a.u.)
35 | AAAACATGGTACAAATGCATACGCTCACACATGCACACTCCGGAGTCACCTAGTGCAG | 8300 fluorescence intensity (a.u.)
36 | ATAGCCAACTATTACTTTTAAATTATTTATAGTCAAATTTCGGAGTCACCTAGTGCAG | 9190 fluorescence intensity (a.u.)
37 | TGGTCGGGTGTTTTTGTGATTGATGGTTTTGGTAGACGGGCGGAGTCACCTAGTGCAG | 11200 fluorescence intensity (a.u.)
38 | GCCTGCGCCGATCCCCATCCATTCCGCGAGCGAGCGAGTGCGGAGTCACCTAGTGCAG | 8160 fluorescence intensity (a.u.)
39 | GTGTGTGCTGTGGTGGAGAGGAGAAAGGGAGGAAGAAGAGCGGAGTCACCTAGTGCAG | 8140 fluorescence intensity (a.u.)
40 | TCCCCATGCCATGCAAAATAAATATCCATATTACCGTTTCCGGAGTCACCTAGTGCAG | 8320 fluorescence intensity (a.u.)
41 | TAGGCTATCTTTTGAAGGGAGGGGTTTTTTCATCACCTATCGGAGTCACCTAGTGCAG | 17000 fluorescence intensity (a.u.)
42 | ATGTTGCCCTTTGTTCTGCTGTTTCCTGGTTATATGGGATCGGAGTCACCTAGTGCAG | 17500 fluorescence intensity (a.u.)
43 | ATAATATATAATCAAACAAAAAAATGGACTATAATCTCTCCGGAGTCACCTAGTGCAG | 64400 fluorescence intensity (a.u.)
44 | CCCCGCTCGCGGCCCGGTCGCGCCAAACATCGTCCGACTCCGGAGTCACCTAGTGCAG | 9010 fluorescence intensity (a.u.)
45 | CCATCACTAGAGCCTTTTGCCTTTGCTTGCACAATTACATCGGAGTCACCTAGTGCAG | 8850 fluorescence intensity (a.u.)
46 | TCTCTCTTTTTTTAAGCACCTTTTCTGCCTTTTTTCTTTTCGGAGTCACCTAGTGCAG | 12200 fluorescence intensity (a.u.)
